A number with no mark means an inactive call. How the calls were made is not given here.

This note sets out measurements from PubChem BioAssay.

This test deals with Lethal factor (Bacillus anthracis) (UniProt P15917). Put plainly: Bacillus anthracis lethal factor inhibition, microsphere flow cytometry protease assay, validation at 10 µM (AID 588461). The conditions noted are these: multiplex microsphere protease cleavage assay, stronger effect = higher value.
As for `O=C1ON=C(c2ccc(Cl)cc2)/C1=C/c1ccc(O)cc1`, the inhibition was -7.8%.

As to `CC(C)COc1ccc(Cc2cnc(N)nc2N)cc1`, the inhibition was 1.9%.

On to `COc1ccc2c(c1)c(=O)oc1cc3occ(C(C)(C)C)c3cc12`, for which the inhibition was 6.9%.

As for `Cc1ccc(-n2cc(CNCCN3CCOC3=O)c(-c3ccc(F)cc3)n2)cc1`, the inhibition was -7.8%.

With `COc1ccc(CN2CCCCC2C(=O)Nc2ccc(OC)c(OCC(C)C)c2)cc1OC` (stereo not given), the inhibition was -1.3%.

In the case of `CCOC(=O)C(NC(C)=O)C(O)c1ccc([N+](=O)[O-])cc1` (stereo not given), the inhibition was -2.3%.

For `CCN(CC)c1ccc([C@H]2[C@@H]3CCCC[C@]3(O)CCN2CC(=O)NCc2ccco2)cc1`, the inhibition is -7.7%.

As to `CC1(C)CC(NCc2ccccc2)CCO1` (stereo not given), the inhibition is 1.1%.

`CN1C(C(=O)Nc2ccccn2)=C(O)c2sccc2S1(=O)=O`: the inhibition is -1.1%.

For the molecule `Oc1ccc(Oc2ncc(Cl)cc2Cl)cc1`, the inhibition was -2.9%.

With `COc1ccc(-c2c[n+](CC(=O)OC3CC(C)CCC3C(C)C)c3n2CCC3)cc1` (stereo not given), the inhibition was -5.8%.

With `COc1ccc2c(c1)c(CC(=O)O)c(C)n2C(=O)c1ccc(Cl)cc1`, the inhibition was -4.2%.

As for `CN(C)c1nc(N(C)C)nc(N(C)C)n1`, the inhibition was -4.2%.

Take `OCC1(CCOc2ccccc2)CCN(CCCn2cccn2)CC1`: the inhibition is -1.4%.

Consider `Cc1ccc(C2=NOC(=O)/C2=C\C=C\c2ccccc2)cc1`, for which the inhibition is 0.5%.

For the molecule `Cc1oc2cc(O)ccc2c(=O)c1Oc1ccccc1Br`, the inhibition is -0.7%.

For `COC1CCCCC1Nc1ccc(C)c(C)c1` (stereo not given), the inhibition was -5.5%.

`CCOC(=O)C(NC(=O)CCC(=O)Nc1ccc(S(N)(=O)=O)cc1)C(O)c1ccccc1` (stereo not given): the inhibition is 5.9%.

In the case of `Cc1ccnc2c1NC(=O)c1cccnc1N2C1CC1`, the inhibition was -4.5%.

In the case of `O=Cc1ccccc1Oc1ccccc1`, the inhibition is -0.3%.

Take `COc1cccc(C2CC(=O)C3=C(C2)Nc2ccccc2N(C(=O)CCC(=O)O)C3c2ccc(F)cc2)c1` (stereo not given): the inhibition was 5.1%.

In the case of `CC(=O)Oc1ccc(C(c2ccc(OC(C)=O)cc2)c2ccccn2)cc1`, the inhibition was -2.2%.

As to `COc1ccc(-c2coc3c(CN4CCOCC4)c(O)ccc3c2=O)cc1`, the inhibition was 4.1%.

As for `COc1ccc2nc(NC(=O)Nc3ccccc3)sc2c1`, the inhibition was -2.7%.

As for `COCC(C)NC(=O)c1ccc(CN2CCc3ccccc3C2)cc1` (stereo not given), the inhibition was -7.8%.

Regarding `CCCCOn1c(C)c(C(C)=O)c2c3no[n+]([O-])c3ccc21`, the inhibition was -1.9%.

With `O=C(NO)c1ccccc1O`, the inhibition was -4%.

Consider `Cc1cc(=O)[nH]c(=S)[nH]1`, for which the inhibition is -7.5%.

As to `Cc1ccc(CN2CCN(CCCc3ccccc3)CC2CCO)cc1` (stereo not given), the inhibition is -3.4%.

Regarding `CCN(CC)C(=O)N1CCN(C)CC1`, the inhibition was 4.2%.

`O=C1NC2(Nc3ccccc31)C(=O)Nc1ccc(Br)cc12` (stereo not given): the inhibition is 6.8%.

Turning to `COc1ccc(C(=O)/C=C2/c3ccccc3CC(C)(C)N2C)cc1`, the inhibition was -1.2%.

As to `CCOC(=O)C1C(=O)CC(C)(O)C(C(=O)OCC)C1/C=C/c1ccccc1` (stereo not given), the inhibition was -1.4%.

Take `CC(C)C[C@H](NC(=O)[C@@H]1Cc2ccccc2CN1C(=O)OC(C)(C)C)C(=O)NCC1CCC(C(=O)O)CC1` (stereo not given in full): the inhibition was -3.6%.

In the case of `O=C(COc1ccccc1)N1CCN(c2ccccc2)CC1`, the inhibition is -0.7%.

As to `CC1(C)Cc2ccccc2-c2nc(-c3ccccc3)oc(=O)c21`, the inhibition is -0.2%.

With `COC(=O)CSc1nc2ccc(N)cc2s1`, the inhibition was 1.5%.

For `Oc1[nH]c2ccccc2c1C1=NCCCC1`, the inhibition is -8.7%.

With `COC(=O)C1=C(C)N(Cc2ccco2)C(=O)/C1=C\c1ccc([N+](=O)[O-])cc1`, the inhibition was -3.7%.

`O=C(NCCc1cccc(F)c1)[C@@H]1CSC2c3ccccc3C(=O)N21` (stereo not given in full): the inhibition is 0.6%.
